FBPA Giardia inh – qHTS Assay for Inhibitors of Fructose-1,6-bisphosphate Aldolase from Giardia Lamblia. A8B2U2. purified Giardia FBPA. Potency, µM (highest dose often 59.6 µM), for the others: top-dose activity, negative = inhibition, usual class: inhibitors. 290,000 tested, 0.71% active; note: potency is the fitted concentration of half-maximal effect; % is set by controls: 0 for no effect and ±100 for the full control effect; nearly all actives have a fitted effect of over 55% in size
Target sequence (A8B2U2 whole entry, looked up): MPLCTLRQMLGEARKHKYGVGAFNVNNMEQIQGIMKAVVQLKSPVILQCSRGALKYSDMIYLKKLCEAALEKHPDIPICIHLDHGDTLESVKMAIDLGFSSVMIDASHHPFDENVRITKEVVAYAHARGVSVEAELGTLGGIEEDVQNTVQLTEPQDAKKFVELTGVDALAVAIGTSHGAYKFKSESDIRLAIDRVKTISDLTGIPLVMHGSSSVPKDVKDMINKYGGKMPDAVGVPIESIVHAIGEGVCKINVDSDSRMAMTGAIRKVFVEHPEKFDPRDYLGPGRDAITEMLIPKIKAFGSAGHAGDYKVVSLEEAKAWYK
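40 nM FBPA preincubated 10 min at RT with compound (up to 57.5 uM final), then substrate plus GAPDH/TPI/NAD/arsenate coupling and diaphorase/resazurin added. Fluorescence read after 20 min at RT, 525/598 nm.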
CHX counter – Cycloheximide Counterscreen for Small Molecule Inhibitors of Shiga Toxin | cell reporter, cycloheximide protein synthesis inhibition counterscreen | max response, % | 300,000 tested, 12% active | AID 2314, 2010; in the data active = max response mostly above about 13%, no sharp cut-off; inactive = mostly below about 14%; note: read at 38.3 µM for the half of the compounds with a filed dose; 0% is about no effect
Shiga toxin inh – A qHTS for Small Molecule Inhibitors of Shiga Toxin; Vero cells, Shiga toxin protein synthesis inhibition reporter; inhibition, % at 38.7 µM; 290,000 tested, 9.2% active; AID 2315, 2010; in the data active = inhibition mostly above about 28%, no sharp cut-off; inactive = mostly below about 43%; note: 0% is about no effect
RE007 growth inh – qHTS Assay for Inhibitors of the HIV-1 protein Vpr; S. pombe RE007 Vpr strain, BacTiter-Glo ATP luminescence, 24 h; Potency, µM (top dose mostly 92.2 µM), without a hit: at the highest dose activity change, negative = less growth, usual class: inhibitors; 360,000 tested, 0.21% active; active = well fitted falling curve with a large enough effect; inconclusive = small, poorly fitted or top-dose-only effect; inactive = no such curve, though single readings can be large or run the other way; note: potency is the fitted concentration of half-maximal effect; % is set by controls: 0 for no effect and ±100 for the full control effect; nearly all actives have a fitted effect of over 50% in size
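Fission yeast RE007 carrying one integrated HIV-1 vpr copy, seeded at OD 0.01 in PMG+AL medium with 23 nL pinned compound. Grown 24 h at 30 degrees; viability read by BacTiter-Glo luminescence after 5 min.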
LmPK inh – qHTS Assay for Inhibitors of Leishmania Mexicana Pyruvate Kinase (LmPK); purified LmPK, Kinase-Glo ATP luminescence, 1 h; Potency, µM (doses to about 57.5 µM), without a hit: at the top dose activity change, negative = inhibition, actives largely listed as inhibitors; 290,000 tested, 0.37% active; note: potency is the fitted concentration of half-maximal effect; % is set by controls: 0 for no effect and ±100 for the full control effect
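Purified LmPK (0.1 nM) converted ADP (0.1 mM) to ATP with PEP (0.5 mM) in imidazole buffer pH 7.2 with KCl and MgCl2, 1 h at room temperature. ATP was read by Kinase-Glo luminescence; data normalized to uninhibited and no-enzyme controls.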
TbPYK inhibitor – qHTS of Trypanosoma Brucei Inhibitors. 410,000 tested, 0.12% active. AID 624173, 2012. TbPYK enzyme, Kinase-Glo Plus ATP luminescence, 45 min. pyruvate kinase (Trypanosoma brucei), Q57TT1. Potency, µM (doses to about 76.8 µM), inactives show at the top dose activity, negative = inhibition, actives largely listed as inhibitors; note: potency is the fitted concentration of half-maximal effect; % is set by controls: 0 for no effect and ±100 for the full control effect; nearly all actives have a fitted effect of over 50% in size
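Glycolytic pyruvate kinase of T. brucei was incubated with substrate, test compound and 130 uM ADP for 45 minutes at room temperature. Luminescent Kinase-Glo Plus signal was measured after 10 minutes.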
* hit, by the source's call; ? = inconclusive; . = not tested or not shown; + = active, no number; [ ] = remark or other dose. The entries come from a sample that favours hits as a whole. Unless noted, calls come from the whole dose curve; as a rule, active = well fitted curve in the direction sought with a large enough effect; inconclusive = small, poorly fitted or top-dose-only effect, or another doubt; inactive = no such curve, though single readings can be large; an effect the other way counts as inactive or inconclusive.

SMILES | FBPA Giardia inh | CHX counter | Shiga toxin inh | RE007 growth inh | LmPK inh | TbPYK inhibitor
CCCNc1ncnc2c1cnn2-c1ccc(OC)cc1 | -3% | -2 | -11 | . | 6% | .
CCCCn1c(Cc2ccccc2)n[nH]c1=S | 21% | -6 | 15 | 2% | ? | 11µM*
Cc1c(Cl)cccc1NC(=O)c1cc(-c2ccccc2O)n[nH]1 | -2% | 18* | 36 | 2% | 2% | 3%
Cc1ccccc1C(=O)NNC(=S)Nc1cccc(C(F)(F)F)c1 | 17% | 28* | 27 | 8% | -5% | -8%
COc1cccc([C@@H]2Oc3ccc(Br)cc3C(=O)[C@H]2OC(=O)NS(=O)(=O)c2ccc(F)cc2)c1 | 4% | . | . | . | . | .
O=C(NCc1ccccc1)c1cccc(S(=O)(=O)NCc2ccccc2)c1 | 5% | -2 | -6 | 1% | 1% | -2%
Cc1cc(OCCN2CCOCC2)ccc1Cl | ? | 32* | 138* | -3% | -5% | 4%
CCCC(=O)Nc1ccc(NC(=O)c2ccco2)c(OC)c1 | 0% | 28* | + | 8% | -7% | -17%
COc1cc(Cl)cc(/C=C/c2ccc3cccc(O)c3n2)c1OC | 30% | 6 | 11 | 4% | 7% | -6%
O=[N+]([O-])c1ccc(N2CCOCC2)cc1O | 0% | 1 | -4 | 3% | -2% | 5%
Cc1cccc(NC(=O)Cn2ncc3c4ccccc4n(Cc4ccccc4)c3c2=O)c1C | . | . | . | . | . | -1%
COC(=O)c1ccc(C(=O)NC(=S)Nc2nc3c(s2)CC(C)CC3)cc1 (configuration not stated) | ? | 27* | 7 | -20% | 5% | -6%
Cc1ccnc(NC(=O)c2cc3cc(F)ccc3s2)c1 | 3% | 45* | 83* | ? | 0% | 0%
CC(=O)Nc1ccc(S(=O)(=O)N(C)CC(=O)N/N=C/c2cccc(O)c2)cc1 | 9% | 1 | 19 | -16% | 8% | 2%
Oc1cccc(N2Cc3ccccc3C2)c1 | -8% | 11 | 31* | -4% | -23% | -8%
CC(C)(C)c1ccc(C(=O)NCCN2CCCC2)cc1 | 1% | 2 | -4 | 17% | -1% | -9%
O=C(Nc1ccc(N2CCOCC2)c(Cl)c1)c1ccco1 | -17% | 34* | 46 | -9% | -6% | -9%
O=C(CCSc1ccccc1)N1CCOCC1 | -1% | 35* | 80* | -6% | -16% | 2%
Cc1cc(NC(=O)c2ccoc2C)no1 | 0% | 11* | 25 | -6% | 18µM* | -19%
c1ccc(-n2ncc3c(NC4CCCCCC4)ncnc32)cc1 | ? | 45* | 62* | -7% | 5% | -4%
O=C(CSc1nnc(-c2cccc(Cl)c2)o1)Nc1ccc2c(c1)OCCO2 | -1% | 15 | 36* | -9% | -4% | -4%
COc1ccc(O)c(C2=Nc3ccccc3N=C(c3ccco3)C2)c1 | ? | 8.7* | 32 | 3% | 1% | -1%
CN(C(=O)CSc1nc(-c2ccccc2)no1)c1ccc(F)cc1 | . | . | . | . | . | 1%
CCn1ncc(Br)c1C(=O)Nc1ccc(OC(F)(F)F)cc1 | -3% | 10 | 14 | -12% | 1% | -2%
COc1ccc(-c2[nH]c(-c3ccc(F)cc3)nc2SCC(=O)Nc2ccc(OC)c(OC)c2)cc1 | . | . | . | . | . | 6%
SMILES | FBPA Giardia inh | CHX counter | Shiga toxin inh | RE007 growth inh | LmPK inh | TbPYK inhibitor
Cc1noc(C)c1C(=O)N1CCC2(CCCN(c3ccccn3)C2)CC1 | -2% | . | . | . | . | -7%
Cc1ccc(CNC(=O)c2ccc(CN3CC(=O)N4CCCCC4C3=O)cc2)cc1 (configuration not stated) | . | . | . | . | . | 0%
CCCCN(CC)CCCNC(=O)c1sc2nc(C)cc(C)c2c1-n1cccc1 | . | . | . | . | . | 0%
CCOC(=O)C(CC)/C(C)=N\NC(=O)c1ccccc1O (configuration not stated) | -15% | 18* | 33* | -26% | -7% | -5%
CCOC(=O)C1(Cc2cccc(Cl)c2)CCCN(C(=O)CCOC)C1 (configuration not stated) | -5% | 13* | 18 | 24% | 2% | 11%
COc1ccc(C)cc1S(=O)(=O)N(C)CC(=O)Nc1ccc2c(c1)OCO2 | -8% | 10 | 0 | -3% | 2% | -8%
Fc1ccc(Oc2nccc(-c3ccc(Cl)cc3)n2)cc1 | -2% | 26* | 36* | -8% | 2% | -16%
CN(C)S(=O)(=O)c1cccc(NC(=O)COC(=O)c2cc(=O)c3ccccc3o2)c1 | 0% | 5 | 22 | 12% | 0% | 2%
O=C1CC(Sc2nnc(-c3ccccc3O)o2)C(=O)N1c1ccccc1 (configuration not stated) | 2% | 2 | 51 | 50µM* | -3% | -8%
COc1cccc(CNc2cnc3ccccc3c2)c1O | -15% | 30* | 44* | 12% | -2% | -9%
O=[N+]([O-])c1ccc(/C=C/c2ccc3cccc([N+](=O)[O-])c3n2)cc1 | -12% | 22* | 24 | -2% | 4% | -3%
Cc1ccc(N(Cc2ccco2)C(=O)c2ccc(N3CCCCC3)c([N+](=O)[O-])c2)cc1 | 9% | 44* | 106* | -5% | 5% | -5%
Cc1cc(N2CCN(C)CC2)nc2ccc(NC(=O)c3ccccc3F)cc12 | -3% | 37* | 72* | 3% | 3% | -6%
O=C(CCSc1nc(-c2ccco2)cc(C(F)(F)F)n1)NCCc1ccccc1 | 5% | 33* | 54 | 34% | 4% | -6%
COc1ccc(NS(=O)(=O)c2cccc(C(=O)NNC(=O)c3cccn3C)c2)cc1 | . | -2 | 6 | -15% | 0% | 5%
CN(C)/C=N/c1ncc(C(=O)c2ccc(-c3ccccc3)cc2)s1 | 0% | 19 | 24 | 19% | -10% | -23%
CC(C)CC1c2[nH]c3ccccc3c2CCN1C(=O)c1cnccn1 (configuration not stated) | 0% | 51* | 76* | -4% | -3% | -5%
CCN1C(=O)[C@@H]2[C@H](C1=O)[C@@H]1C[C@H]3C(=O)N(CC)C(=O)[C@H]3[C@@H]3C1=C(C(=O)N1C(=O)O/C(=N\CC4CC4)[C@]31C)[C@@H]2C | 8% | . | . | . | . | .
CCn1cc(/C=N/NC(=O)c2ccc(C#N)cc2F)c2ccccc21 | 16µM* | -2 | -13 | -8% | 3% | 2%
Cc1ccc(NC(=O)C(C)Sc2nc3c(c(=O)[nH]2)CCCC3)cc1Cl (configuration not stated) | . | . | . | . | . | -4%
Cc1onc(-c2ccccc2)c1C(=O)Nc1nc(-c2ccccc2)cs1 | -4% | 31* | 96* | -11% | 0% | -11%

Screens: PubChem BioAssay, National Center for Advancing Translational Sciences (NCATS)
